# Reference: PubChem BioAssay
# Inconclusive results are not listed. Calls of active or inactive are those of the source. Unless noted, no rule for the calls is given here.
# Experiments:
# [1] = chitosan synthesis blockers in C. neoformans – flow cytometry, Cibacron Brilliant Red staining (AID 1347148); details: Cryptococcus neoformans chitosan, stronger effect = lower value; at 10 µM unless noted;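 also: compound exposure lasted three days at 37 degrees C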
# [2] = target: ATP-dependent translocase ABCB1 (Homo sapiens) (UniProt P08183); assay: P-glycoprotein substrate transport blockade – cell-based (AID 377; in the data active = fluorescence slope change above about 50%); details: MDR1-expressing cells, fluorescent substrate accumulation slope; stronger effect = higher value; concentration not given here
# Chain of ATP-dependent translocase ABCB1 (Homo sapiens) (P08183 whole entry, looked up): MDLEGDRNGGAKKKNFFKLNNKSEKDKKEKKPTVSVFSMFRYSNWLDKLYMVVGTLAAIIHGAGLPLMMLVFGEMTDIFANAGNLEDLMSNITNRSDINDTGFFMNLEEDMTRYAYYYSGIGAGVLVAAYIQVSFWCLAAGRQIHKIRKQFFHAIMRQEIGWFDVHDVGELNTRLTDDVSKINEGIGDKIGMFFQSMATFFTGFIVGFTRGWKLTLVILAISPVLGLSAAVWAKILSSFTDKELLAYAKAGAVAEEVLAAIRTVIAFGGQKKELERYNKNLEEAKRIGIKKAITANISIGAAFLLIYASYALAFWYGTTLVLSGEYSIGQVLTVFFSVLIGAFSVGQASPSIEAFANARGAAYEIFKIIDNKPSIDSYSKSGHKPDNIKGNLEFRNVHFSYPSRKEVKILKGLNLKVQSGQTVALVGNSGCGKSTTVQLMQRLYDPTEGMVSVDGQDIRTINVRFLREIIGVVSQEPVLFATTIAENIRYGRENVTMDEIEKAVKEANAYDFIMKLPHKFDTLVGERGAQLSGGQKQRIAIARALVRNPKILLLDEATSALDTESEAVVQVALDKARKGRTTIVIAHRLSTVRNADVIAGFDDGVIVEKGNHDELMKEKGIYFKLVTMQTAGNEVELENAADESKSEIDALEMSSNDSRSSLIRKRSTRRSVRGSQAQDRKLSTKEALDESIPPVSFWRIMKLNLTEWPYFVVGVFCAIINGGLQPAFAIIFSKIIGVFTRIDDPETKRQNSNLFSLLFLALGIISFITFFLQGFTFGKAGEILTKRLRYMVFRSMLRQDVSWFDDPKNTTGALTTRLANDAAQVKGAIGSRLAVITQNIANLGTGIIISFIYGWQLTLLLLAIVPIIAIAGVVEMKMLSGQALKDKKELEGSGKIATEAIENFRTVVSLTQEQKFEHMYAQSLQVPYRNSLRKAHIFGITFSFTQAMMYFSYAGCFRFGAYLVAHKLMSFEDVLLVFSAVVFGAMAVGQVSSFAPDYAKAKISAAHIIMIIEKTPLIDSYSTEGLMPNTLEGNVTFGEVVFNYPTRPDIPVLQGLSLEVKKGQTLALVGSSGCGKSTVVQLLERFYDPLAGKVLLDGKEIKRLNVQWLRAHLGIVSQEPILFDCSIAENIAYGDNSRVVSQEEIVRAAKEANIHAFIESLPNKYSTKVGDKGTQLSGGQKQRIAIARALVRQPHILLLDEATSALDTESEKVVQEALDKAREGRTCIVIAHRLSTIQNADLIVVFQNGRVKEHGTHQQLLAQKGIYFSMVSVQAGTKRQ
# [3] = rescue of PC12 cells from polyQ htt toxicity – LDH release (AID 1610); details: PC12 mutant huntingtin toxicity, final LDH at 4 uM, stronger effect = lower value
# [4] = glutamate transport activators, MN-1 cells, MN-1 cell line (AID 1612); details: MN-1 motor neuron cells, stronger effect = higher value;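 also: tested at 1 µM final; 0% = mean of DMSO vehicle wells on each plate; positive means more glutamate uptake than control and negative means less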
# [5] = GFP-Q80 aggregate reduction, neuronal-like cells, cell-based, NGF-treated PC12, GFPQ80 (AID 1614); details: PC12 NGF-treated GFP-polyQ80 inclusion reduction;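 also: lower means fewer inclusions and 0 means no inclusions at all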
# [6] = 75Q-TubH aggregate inhibition, S. cerevisiae, yeast (AID 1616); details: S. cerevisiae 75Q-TubH polyglutamine aggregation suppression; stronger effect = higher value
smiles,measurement,setting,value
Cc1cccc(CCN2CCC(C(=O)c3ccc(NS(C)(=O)=O)cc3)CC2)n1,fold fluorescence,[1],4.01 [at 124.5 µM] (inactive)
O=C(c1ccc(OCCN2CCCCC2)cc1)c1c(-c2ccc(O)cc2)sc2cc(O)ccc12,fluorescence slope change,[2],82.4% (active)
CC[C@H]1OC(=O)[C@H](C)[C@@H](O[C@H]2C[C@@](C)(OC)[C@@H](O)[C@H](C)O2)[C@H](C)[C@@H](O[C@@H]2O[C@H](C)C[C@H](N(C)C)[C@H]2O)[C@](C)(O)C[C@@H](C)CN(C)[C@H](C)[C@@H](O)[C@]1(C)O,normalised LDH release,[3],0.795
same,glutamate uptake change,[4],5.3%
same,inclusion score,[5],3
same,aggregation suppression score,[6],0.581
CC(Cc1ccc(O)c(O)c1)(NN)C(=O)O (centres undefined),glutamate uptake change,[4],6.68%
same,inclusion score,[5],2
same,aggregation suppression score,[6],1.15
Cc1c(C(=O)NN2CCCCC2)nn(-c2ccc(Cl)cc2Cl)c1-c1ccc(I)cc1,fold fluorescence,[1],6.03 (inactive)
CCN(CC)CC#CCOC(=O)C(O)(c1ccccc1)C1CCCCC1 (centres undefined),fluorescence slope change,[2],225% (active)
CC(C)C[C@H](NC(=O)[C@@H](O)[C@H](N)Cc1ccccc1)C(=O)O,fold fluorescence,[1],3.88 [at 162.1 µM] (inactive)
CC(C)(S)C(N)C(=O)O (centres undefined),glutamate uptake change,[4],-17.3%
same,inclusion score,[5],2
same,aggregation suppression score,[6],1.65
NC(Cc1cc(I)c(Oc2ccc(O)c(I)c2)c(I)c1)C(=O)O (centres undefined),glutamate uptake change,[4],-8.22%
same,aggregation suppression score,[6],0.825
O=C1C(c2c(O)[nH]c3ccccc23)=Nc2ccccc21,fold fluorescence,[1],3.17 [at 190.6 µM] (inactive)
CN1CCC[C@H]1c1cccnc1,glutamate uptake change,[4],15.4%
same,inclusion score,[5],2
same,aggregation suppression score,[6],1.26
O=c1[nH]c2ccccc2c2ccccc12,fold fluorescence,[1],3.09 [at 256.1 µM] (inactive)
CN1C2CCC1CC(OC(c1ccccc1)c1ccccc1)C2 (centres undefined),glutamate uptake change,[4],-4.45%
same,aggregation suppression score,[6],1.04
